Experimental data taken from the supplement of paper PMC9262897, “Low-cost anti-mycobacterial drug discovery using engineered E. coli” (Nature Communications, 2022).
Counter-ions that a name gives are not always drawn. ± gives the standard deviation of the averaged measurements.

Legend:
Test in all cases: growth (OD600 after 10 h); higher = more growth (less inhibition)
[1] = tested on: E. coli TESEC Alr+ wild-type control; conditions: compound 0.1 mM; raw OD600 reference: median of DMSO wells 0.241, cell-free background 0.041
Experimental: (§1)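 TESEC Mtb Alr E. coli, or the Alr+ wild-type control, in 384-well plates with Prestwick library compounds at 0.1 mM and 1% DMSO, across arabinose induction levels of 1E3 to 1E7 nM. Growth is read as OD600 after 10 h at 37 °C in triplicate biological replicates.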

E. coli TESEC Mtb Alr [2] = conditions: compound 0.1 mM
Experimental: as §1

E. coli TESEC Mtb Asd = conditions: compound 0.1 mM
Experimental: (§2)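 TESEC E. coli strains in which the native enzyme is deleted and replaced by arabinose-inducible Mtb Asd, DapB, CysH or TrpD, each grown in its selective medium. Strains were screened against the Prestwick library at 0.1 mM and 1% DMSO in 384-well format at low and high arabinose induction. Growth is read as OD600 after 10 h in triplicate.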

E. coli TESEC Mtb DapB = conditions: compound 0.1 mM
Experimental: as §2

E. coli TESEC Mtb Alr [3] = conditions: compound 0.1 mM; remark: listed apart in the source
Experimental: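 TESEC Mtb Alr E. coli (ΔaraC ΔtolC ΔentC Δalr ΔdadX, arabinose-inducible Mtb Alr) or the Alr+ wild-type control strain, grown in defined M9-fructose medium without D-alanine in 96-well plates with Prestwick library compounds at 0.1 mM and 1% DMSO. Low Alr induction is 0.1 µM arabinose and high induction is 10 mM arabinose.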

[4] = arabinose 1000 nM, raw OD600 reference: median of DMSO wells 0.294, cell-free background 0.041
[5] = arabinose 10000 nM, raw OD600 reference: median of DMSO wells 0.264, cell-free background 0.041
[6] = arabinose 100000 nM, raw OD600 reference: median of DMSO wells 0.201, cell-free background 0.041
[7] = arabinose 1000000 nM, raw OD600 reference: median of DMSO wells 0.193, cell-free background 0.041
[8] = arabinose 10000000 nM, raw OD600 reference: median of DMSO wells 0.146, cell-free background 0.041
[9] = arabinose induction (level): High, raw OD600 reference: median of DMSO wells 0.331, cell-free background 0.041
[10] = arabinose induction (level): Low, raw OD600 reference: median of DMSO wells 0.417, cell-free background 0.041
[11] = arabinose induction (level): High, raw OD600 reference: median of DMSO wells […], cell-free background 0.041
[12] = arabinose induction (level): Low, raw OD600 reference: median of DMSO wells 0.227, cell-free background 0.041
[13] = arabinose 100 nM, raw OD600 reference: median of DMSO wells 0.413, cell-free background 0.052
[14] = arabinose 10000000 nM, raw OD600 reference: median of DMSO wells […], cell-free background 0.052

SMILES | growth [1] | growth (E. coli TESEC Mtb Alr [2]; [4]) | growth (E. coli TESEC Mtb Alr [2]; [5]) | growth (E. coli TESEC Mtb Alr [2]; [6]) | growth (E. coli TESEC Mtb Alr [2]; [7]) | growth (E. coli TESEC Mtb Alr [2]; [8]) | growth (E. coli TESEC Mtb Asd; [9]) | growth (E. coli TESEC Mtb Asd; [10]) | growth (E. coli TESEC Mtb DapB; [11]) | growth (E. coli TESEC Mtb DapB; [12]) | growth (E. coli TESEC Mtb Alr [3]; [13]) | growth (E. coli TESEC Mtb Alr [3]; [14])
CCc1c2c(nc3ccc(OC(=O)N4CCC(N5CCCCC5)CC4)cc13)-c1cc3c(c(=O)n1C2)COC(=O)[C@]3(O)CC [Irinotecan hydrochloride trihydrate] | 0.234 ± 0.0062 | 0.32 ± 0.0061 | 0.2556 ± 0.0019 | 0.218 ± 0.015 | 0.18 ± 0.0024 | 0.156 ± 0.0056 | 0.321 ± 0.042 | 0.414 ± 0.026 | 0.227 ± 0.0094 | 0.243 ± 0.0046 | 0.401 ± 0.0022 | 0.366 ± 0.018
Cc1ccc(C(=O)c2cc(O)c(O)c([N+](=O)[O-])c2)cc1 [Tolcapone] | 0.04277 ± 0.00032 | 0.0471 ± 0.0057 | 0.04323 ± 0.00038 | 0.0445 ± 0.00061 | 0.04313 ± 0.00042 | 0.0485 ± 0.00089 | 0.0527 ± 0.0018 | 0.0521 ± 0.0091 | 0.0526 | 0.0557 ± 0.0019 | 0.0574 ± 0.0008 | 0.0554 ± 0.00035
O=C(O)COC(=O)Cc1ccccc1Nc1c(Cl)cccc1Cl [Aceclofenac] | 0.154 ± 0.0035 | 0.205 ± 0.019 | 0.223 ± 0.015 | 0.12 ± 0.007 | 0.141 ± 0.0064 | 0.132 ± 0.012 | 0.205 ± 0.026 | 0.263 ± 0.011 | 0.156 ± 0.0075 | 0.176 ± 0.028 | 0.352 ± 0.034 | 0.244 ± 0.015
COc1ccnc(C[S+]([O-])c2nc3cc(OC(F)F)ccc3[nH]2)c1OC (stereo not drawn) [Pantoprazole sodium] | 0.168 ± 0.0022 | 0.218 ± 0.0049 | 0.28 ± 0.0076 | 0.18 ± 0.011 | 0.119 ± 0.0037 | 0.137 ± 0.0065 | 0.308 ± 0.1 | 0.296 ± 0.057 | 0.189 ± 0.0071 | 0.194 ± 0.018 | 0.399 ± 0.011 | 0.291 ± 0.022
CN1C2CCCC1CC(NC(=O)c1nn(C)c3ccccc13)C2 (stereo not drawn) [Granisetron] | 0.208 ± 0.0038 | 0.301 ± 0.026 | 0.2743 ± 0.0024 | 0.171 ± 0.0068 | 0.213 ± 0.014 | 0.126 ± 0.0041 | 0.28 ± 0.063 | 0.379 ± 0.08 | 0.202 ± 0.022 | 0.238 ± 0.015 | 0.424 ± 0.0065 | 0.351 ± 0.0039
c1ccc(C2CN3CCSC3=N2)cc1 (stereo not drawn) [Tetramisole hydrochloride] | 0.244 ± 0.003 | 0.303 ± 0.011 | 0.259 ± 0.0099 | 0.242 ± 0.045 | 0.176 ± 0.0046 | 0.16 ± 0.0039 | 0.257 ± 0.033 | 0.358 ± 0.046 | 0.203 ± 0.02 | 0.252 ± 0.035 | 0.408 ± 0.014 | 0.316 ± 0.015
CN(C)CCCC1(c2ccc(F)cc2)OCc2cc(C#N)ccc21 (stereo not drawn) [Citalopram Hydrobromide] | 0.207 ± 0.0054 | 0.272 ± 0.011 | 0.25 ± 0.0072 | 0.173 ± 0.0067 | 0.155 ± 0.0054 | 0.138 ± 0.0049 | 0.289 ± 0.024 | 0.397 ± 0.051 | 0.191 ± 0.022 | 0.211 ± 0.017 | 0.4152 ± 0.0024 | 0.321 ± 0.017
CN(Cc1cnc2nc(N)nc(N)c2n1)c1ccc(C(=O)N[C@@H](CCC(=O)O)C(=O)O)cc1 (racemic) [Amethopterin (R,S)] | 0.213 ± 0.01 | 0.273 ± 0.0079 | 0.224 ± 0.011 | 0.206 ± 0.049 | 0.14 ± 0.0075 | 0.144 ± 0.0042 | 0.213 ± 0.024 | 0.368 ± 0.029 | 0.192 ± 0.033 | 0.204 ± 0.022 | 0.244 ± 0.13 | 0.125 ± 0.0053
CN[C@@H]1[C@@H](O)[C@@H](O[C@@H]2[C@@H](O)[C@H](O[C@H]3OC(CN)=CC[C@H]3N)[C@@H](N)C[C@H]2N)OC[C@]1(C)O [Sisomicin sulfate] | 0.0439 ± 0.00085 | 0.04797 ± 0.00015 | 0.0404 ± 0.00055 | 0.0483 ± 0.00072 | 0.0422 ± 0.00046 | 0.0657 ± 0.002 | 0.075 ± 0.0066 | 0.107 ± 0.055 | 0.144 ± 0.032 | 0.0843 ± 0.01 | 0.231 ± 0.15 | 0.3071 ± 0.0019
